Inconclusive results are not listed. Active and inactive are the calls of the source. The call rests on the fitted dose curve; in most records, active means well fitted curve in the direction sought with a large enough effect; inconclusive means small, poorly fitted or top-dose-only effect, or another doubt; inactive means no such curve, though single readings can be large; an effect the other way counts as inactive or inconclusive.
Columns and labels:
UISO = test: qHTS assay to identify novel small-molecules to repurpose for Merkel cell carcinoma treatment (AID 1296009); conditions: MCC and control cell lines, CellTiter-Glo viability, 72 h; series mostly up to 46 µM; further: nearly all actives have a fitted effect of over 60% in size
Method in brief: (§1)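 CellTiter-Glo luminescence after 72 hr compound exposure at 37 degree celsius gave cell viability. Libraries NPC and MIPE were run as 8- and 11-point dose responses; RLUs normalized to DMSO (negative) and no-cell (cytotoxicity) controls.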

WaGa = test: as above; conditions: MCC and control cell lines, CellTiter-Glo viability, 72 h; series mostly up to 46 µM
Method in brief: as §1

C33A = test: Primary qHTS to identify gynecologic anti-cancer compounds using libraries of approved drugs and bioactive compounds (AID 1345084); conditions: Gynecologic cancer cell panel viability, ATPlite luminescence, 48 h; series mostly up to 57.5 µM; further: nearly all actives have a fitted effect of over 55% in size
Method in brief: (§2)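 In this quantitative HTS, cell killing is estimated from loss of ATP-dependent luciferase light. Cells see five compound concentrations over a 48 h exposure.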

CAOV3 = test: as above; conditions: Gynecologic cancer cell panel viability, ATPlite luminescence, 48 h; series mostly up to 57.5 µM
Method in brief: as §2

CASKI = test: as above; conditions: Gynecologic cancer cell panel viability, ATPlite luminescence, 48 h; series mostly up to 57.5 µM
Method in brief: as §2

Es-2 = test: as above; conditions: Gynecologic cancer cell panel viability, ATPlite luminescence, 48 h; series mostly up to 57.5 µM
Method in brief: as §2

HeLa = test: as above; conditions: Gynecologic cancer cell panel viability, ATPlite luminescence, 48 h; series mostly up to 57.5 µM
Method in brief: as §2

Hek293T = test: as above; conditions: Gynecologic cancer cell panel viability, ATPlite luminescence, 48 h, control line for the selectivity index; series mostly up to 57.5 µM
Method in brief: as §2

JEG-3 = test: as above; conditions: Gynecologic cancer cell panel viability, ATPlite luminescence, 48 h; series mostly up to 57.5 µM
Method in brief: as §2

Measured: Potency

C[C@@H](O)[C@H]1C(=O)N2C(C(=O)O)=C(SCCN=CN)C[C@H]12
inactive: all assays above

CC(=O)OC(C)C[N+](C)(C)C (centres undefined)
inactive: all assays above

C[C@]12CCC(=O)C=C1CC[C@@H]1[C@@H]2CC[C@@]2(C)[C@H]1CC[C@]2(O)C(=O)CO
inactive: all assays above

NC/C=C/C(=O)O
inactive: all assays above

COc1ccc(CCN(C)CCCC(C#N)(c2cc(OC)c(OC)c(OC)c2)C(C)C)cc1OC (centres undefined)
inactive: all assays above

OC(CCN1CCCCC1)(c1ccccc1)C1CCCCC1 (centres undefined)
inactive: all assays above

CCN1CCC[C@H]1CNC(=O)c1c(O)c(Cl)cc(Cl)c1OC
inactive: all assays above

Cc1cccc(C)c1NC(=O)C(C)N (centres undefined)
inactive: all assays above

Cc1ccc(/C(=C\CN2CCCC2)c2ccccn2)cc1
inactive: all assays above

Cc1scc2c1N(C(=O)CN1CCN(C)CC1)c1ccccc1NC2=O
inactive: all assays above

CN/C(=C\[N+](=O)[O-])NCCSCc1ccc(CN(C)C)o1
inactive: all assays above

COc1cc(Cc2cnc(N)nc2N)cc(OC)c1OC
inactive: all assays above

c1cnc(N2CCN(Cc3ccc4c(c3)OCO4)CC2)nc1
inactive: all assays above

NC(=O)c1ncn([C@@H]2O[C@H](CO)[C@@H](O)[C@H]2O)c1O
inactive: all assays above

C(=C\c1ccccc1)/CN1CCN(C(c2ccccc2)c2ccccc2)CC1
inactive: all assays above

CCCNC(C)C(=O)Nc1ccccc1C (centres undefined)
inactive: all assays above

CN(C)CCN(Cc1cccs1)c1ccccn1
inactive: all assays above

NC(=O)c1cn(Cc2c(F)cccc2F)nn1
inactive: all assays above

CC(C)NCC(O)c1cc(O)cc(O)c1 (centres undefined)
inactive: all assays above

Cc1ccc(=O)n(-c2ccccc2)c1
inactive: all assays above

NC(N)=NC(=O)Cc1c(Cl)cccc1Cl
inactive: all assays above
